Results on 31 compounds are retold here after PubChem BioAssay (EPA / NIEHS).

Structures are written as SMILES. Calls of active or inactive are those of the source. Rule for the calls: active = hit-call score of the fitted dose curve at least 0.9, where 1 is the maximum; inactive = score below 0.9.

Read-out in the experiment: Bcl-2 (BAX) gene, BAX (gene 581)
Kind of experiment: LTEA_HepaRG_BAX: Life Technologies and Expression Analysis (LTEA) Assay for Bcl-2 (BAX) gene using HepaRG (AID 2283470). The settings on record: mRNA level, 48 h; actives raise or lower the signal. As to the method: LTEA_HepaRG is a cell based, multiplexed-readout assay that uses HepaRG, a human liver cell line, with measurements taken at 48 hours after chemical dosing on a 96-well plate.LTEA_HepaRG_BAX is one of 102 assay component(s) measured in the LTEA HepaRG cell culture assay. It is a marker of Cell proliferation, survival, death.Data from the assay component LTEA_HepaRG_BAX was analyzed into 1 endpoint. This assay endpoint, LTEA_HepaRG_BAX, was analyzed with bidirectional fitting relative to DMSO as the negative control and baseline of activity. Using a type of inducible reporter, measures of mRNA induction for gain or loss-of-signal activity can be used to understand regulation of transcription factor activity. To generalize the intended target to other relatable targets, this assay endpoint is annotated to the cell cycle intended target family, where the subfamily is Cell proliferation, survival, death.
A total of 1060 chemcials from the ToxCast library were tested in eight-point concentration-response experiments. Cell culture and cytotoxicity assays were conducted at Thermo Fisher Scientific's Custom Services facility (Madison, WI). A single lot of human HepaRG cells (Thermo Fisher Scientific, Frederick, MD) was used for the cell culture experiments. 96-well format collagen type I coated plates of human HepaRG cells were prepared using established methods. Briefly, cryopreserved HepaRG cells were thawed, plated at a density of approximately 100,000 cells/well in HepaRG Thaw, Plate, and General Purpose media (HPRG770, Thermo Fisher Scientific), and incubated for 48 hours. 0.5% DMSO was selected as vehicle control to balance the requisite need of DMSO in HepaRG cultures to maintain differentiation (for example, baseline metabolism, proportions of hepatocytes vs. cholangiocytes), while enabling further hepatic receptor pathway activation (for example, PXR and CAR) in response to chemical exposure. 48 hours after plating, the culture medium was replaced with HepaRG Serum-Free Incudtion Media. Cells were exposed to each test chemical in duplicate and maintained in CO2 incubators for another 48 hours. Chemical plates were thawed to room temperature and 200x concentrations of treatment groups were prepared. 8-point conentration-reponse curves were made with the highest exposure at 100 uM, followed by half-log dilutions, all in 0.5% DMSO. Each test plate contained variouse controls, induction positive controls (1mM phenobarbital), cytotoxicity positive controls ([…] aflatoxin B1), vehicle controls (0.5% DMSO), and total lysis controls (0.5% DMSO). Cell morphology images were taken using an Essen IncuCyte FLR automated microscope, with six 96-well plates imaged in about 24 minutes. Images were captured and exported and JPEG files. Spent culture media was transfered to black-well plates for the LDH assay, and remaining media was sorted at -80 C for later use. Cells were treated with RLT buffer and frozen until shipped for gene expression analysis. Total RNA was isolated from the cell suspension in 75 uL of Buffer RLT (Qiagen, Germantown, MD 20874) by Quintiles/Expression Analysis (Durham, NC) using a custom isolation procedure. Total RNA from each plate well was transferred to a preamplification plate. Fluidigm's 96.96 Dynamic ArrayTM (Fluidigm, Amsterdam, the Netherlands) technology was used for gene expression analyses by quantitative reverse transcription polymerase chain reaction (qRT-PCR, performed by Quintiles/Expression Analysis, Durham, NC)89. Standard TaqManTM Assays (Applied Biosystems/ThermoFisher Scientific, Foster City, CA) were used to assess the expression of 93 genes selected based on their selectivity and sensitivity to important hepatic receptors known to be modulated by environmental chemicals; importance in human hepatocyte functionality; and hepatotoxicity. […]
Consider `C=CC(=O)OCCCCCC(C)C`, for which the compound was called inactive.
Same read-out and setting: next, `O=c1[nH]c(=O)[nH]c(=O)[nH]1`: “inactive”.
Take `C=C(C)C(=O)[O][Sn]([CH2]CCC)([CH2]CCC)[CH2]CCC`: the AC50 is 92.1 µM (active).
As to `Oc1cccc2cccnc12`, the compound was called inactive.
Still for that read-out and setting: in the case of `CN(C)N=O` it was “inactive”.
On the same count and under the same terms, in the case of `COc1cc(-c2ccc(N)c(OC)c2)ccc1N` it was “inactive”.
Same read-out and setting: next, `CCC(=O)C(CC(C)N(C)C)(c1ccccc1)c1ccccc1` (stereo unspecified): “inactive”.
`ClCC(Cl)CCl`: the half-maximal activity concentration (AC50) was 9.92 µM (active).
For the compound `ClC1(Cl)C2(Cl)C3(Cl)C4(Cl)C(Cl)(Cl)C5(Cl)C3(Cl)C1(Cl)C5(Cl)C24Cl` (stereo unspecified), the result was inactive.
Consider `CCOP(=S)(OCC)Oc1nc(Cl)c(Cl)cc1Cl`, for which the call was inactive.
Still for that read-out and setting: in the case of `CC(C)(C)CC(C)(C)c1ccc(O)cc1` it was “inactive”; in that of `NC(=O)O`, “inactive”.
The same measure, in the same setting: in the case of `CCN1CCC2(CC1)COc1cc3c(cc12)N(C(=O)c1ccc(-c2ccc(-c4nnc(C)o4)cc2C)cc1)CC3` it was “inactive”.
`O=[N+]([O-])c1ccc(O)c([N+](=O)[O-])c1`: the compound was called inactive.
Consider `C[C@]12CCC(=O)C[C@@H]1CC[C@@H]1[C@@H]2CC[C@]2(C)[C@@H](O)CC[C@@H]12`, for which the call was inactive.
On the same count and under the same terms, next, `CCC(C)(C)c1ccc(O)c(C(C)(C)CC)c1`: “inactive”; `O=C(O)C(Cl)(Cl)Cl`: “inactive”; `O=C(O)C(F)(F)C(F)(F)C(F)(F)C(F)(F)C(F)(F)C(F)(F)F`: “inactive”.
Turning to `C[C@@H]1C[C@@H]([C@H](O)CC2CC(=O)NC(=O)C2)C(=O)[C@@H](C)C1`, the half-maximal activity concentration (AC50) is 9.92 µM (active).
For `CCCCCCCCc1ccc(O)cc1`, the compound was classed as inactive.
The same measure, in the same setting: next, `CC(C)(c1ccccc1)c1ccc(O)c(C(C)(C)c2ccccc2)c1`: “inactive”; `CC(C)(OO)c1ccccc1`: “inactive”.
Still for that read-out and setting: next, `CC(C)(C)c1cc(O)ccc1O`: “inactive”; `Cc1ccccc1N`: “inactive”; `CC12CC1(C)C(=O)N(c1cc(Cl)cc(Cl)c1)C2=O` (stereo unspecified): “inactive”.
For `O=C(Nc1ccc2[nH]ccc2c1)c1cc2cc(F)ccc2n1Cc1cccc(F)c1`, the half-maximal activity concentration (AC50) was 19.2 µM (active).
`O=C1C2(Cl)C3(Cl)C4(Cl)C(Cl)(Cl)C5(Cl)C3(Cl)C1(Cl)C5(Cl)C24Cl` (stereo unspecified): the concentration at half-maximal activity (AC50) is 87.5 µM (active).
Take `O=C(O)C(F)(F)C(F)(F)C(F)(F)C(F)(F)C(F)(F)C(F)(F)C(F)(F)C(F)(F)C(F)(F)C(F)(F)F`: the compound was called inactive.
`CCOP(=S)(OCC)SCSP(=S)(OCC)OCC`: the compound was called inactive.
The same measure, in the same setting: in the case of `Cn1sc(Cl)cc1=O` it was “inactive”.
Take `CC(=O)[O][Hg][c]1ccccc1`: the AC50 is 0.552 µM (active).

Broadly, the AC50 is the concentration at which the activity in the assay is half-maximal.
